Each structure is given as a SMILES string. Activity calls are given as the source filed them. How the calls were made is not given here.

A short description of this test: PubChem AID 623944. The note with it: Ricerca radioligand binding panel, % inhibition, at 10 µM, stronger effect = higher value.

Usually inhibition stands for the relative decrease from the control value, in per cent. As for `O=C(Nc1ccc(N(Cc2ccsc2)C(=O)Cn2nnc3ccccc32)cc1)C1CC1`, the inhibition is 75% (inactive). The inhibition (GABA-A flunitrazepam site inhibition) was 22%. Besides, the inhibition (adenosine A3 binding inhibition) was found to be 20%. Further, under “androgen receptor binding inhibition”, the inhibition was 42%. Moreover, under “cannabinoid CB1 binding inhibition”, the inhibition was determined as 25%. The inhibition (dopamine D2S binding inhibition) worked out at 4%. Moreover, under “dopamine transporter binding inhibition”, the inhibition was found to be 12%. Further, the inhibition (hERG binding inhibition) turned out to be 15%. Besides, the inhibition (kappa opioid binding inhibition) was determined as 20%. In addition, where the note is “muscarinic M1 binding inhibition”, the inhibition is -7%. In addition, the inhibition (norepinephrine transporter binding inhibition) turned out to be 18%. For the same compound, where the note is “serotonin transporter binding inhibition”, the inhibition is -1%. Besides, the inhibition (sigma receptor binding inhibition) is 42%.

These data come from PubChem BioAssay AID623944 (Vanderbilt Specialized Chemistry Center, 2012).
